Screening results from PubChem BioAssay.
KCNQ2 enhance = enhances the rat KCNQ2 potassium channel; O88943; B-score at 10 µM; CHO-K1 KCNQ2, FluxOR thallium flux fluorescence; active compounds read high; hit rate 0.54% among 310,000;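 active means fluorescence ratio B-score at least 3 SD of library B-scores, with initial fluorescence B-score within 3 of them, cut at about 5.3 in these data; same plate scores as AID 2156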;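 further: B-score of peak minus minimum over baseline fluorescence ratio after K+ and Tl+ stimulus; positive B-score means potentiation of KCNQ2 with more thallium influx and brighter signal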
KCNQ2 inh = inhibitors of rat KCNQ2 potassium channel; O88943; CHO-K1 KCNQ2, FluxOR thallium flux, 20 min; active compounds read low; B-score at 10 µM; hit rate 1.1% among 310,000;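 active means fluorescence ratio B-score at most minus 3 library SDs, with starting brightness B-score within 2 library SDs, cut at about -5.5 in these data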
* marks the source's active call; other numbers are inactive results. This is a sample that favours compounds with a hit; in the whole collection about 1.6% have one here.

For O=C(O)c1cc(-c2cccnc2)nc2ccc(Br)cc12 the results were KCNQ2 enhance 0.58 and KCNQ2 inh inactive.
For O=C(CSc1cn(CCNC(=O)c2ccccc2F)c2ccccc12)NCC1CCCO1 (stereo unspecified) the results were KCNQ2 enhance 0.75 and KCNQ2 inh inactive.
For C/C=C(/C)C(=O)OC1c2c(ccc3ccc(=O)oc23)OC(C)(C)C1OC(=O)/C(C)=C\C (stereo unspecified) the results were KCNQ2 enhance -9.9 and KCNQ2 inh -9.9*.
`Cc1ccc(OCC(=O)Nc2ccccc2N2CCCC2)c(C)c1` gave KCNQ2 enhance -5.6 and KCNQ2 inh -5.6*.
For CC(C)(C)OC(=O)N1C[C@H](O)C[C@H]1C(=O)OCC(=O)c1ccc([N+](=O)[O-])cc1 the results were KCNQ2 inh inactive.
`CCOc1ccccc1C(=O)N1CCCCC1C` (stereo unspecified) gave KCNQ2 enhance 0.73 and KCNQ2 inh inactive.
`Cc1nc(N2CCN(Cc3ccc4c(c3)OCO4)CC2)c2cc(-c3ccccc3)sc2n1` gave KCNQ2 enhance -6.4 and KCNQ2 inh -6.4*.
For COc1ccc(C(=O)NN/C(C)=C/C(=O)c2ccccc2)cc1 the results were KCNQ2 enhance 0.97 and KCNQ2 inh inactive.
CCOC(=O)c1cnc2c(OC)cccc2c1N1CC(C)CC(C)C1 (stereo unspecified) was read as KCNQ2 enhance 1.2 and KCNQ2 inh inactive.
O=C(Cc1ccccc1)Nn1c(-c2ccccc2)nc2ccccc2c1=O was read as KCNQ2 enhance 8.4* and KCNQ2 inh inactive.
Screening Cc1ccc2nc(-c3ccccc3)cc(C(=O)NCC(c3ccco3)N(C)C)c2c1 (stereo unspecified) returned KCNQ2 enhance -5.8 and KCNQ2 inh -5.8*.
`CCN1C(=O)/C(=C/c2ccc(C)s2)SC1=Nc1ccc(OC)cc1` gave KCNQ2 enhance -6.3 and KCNQ2 inh -6.3*.
For COc1ccc2nc3oc(C(=O)N4CCN(c5cccc(C(F)(F)F)c5)CC4)cc3cc2c1 the results were KCNQ2 inh inactive.
For c1cc2ccc3ccc(CN4CCOCC4)c4ccc(c1)c2c34 the results were KCNQ2 enhance 0.02 and KCNQ2 inh inactive.
`Cc1cccc(NC(=O)CSCc2c(C)noc2C)c1C` gave KCNQ2 enhance 0.82 and KCNQ2 inh inactive.
COc1ccc(N2CCN(C(=O)c3ccc(NC(=O)C4=CSCCO4)cc3)CC2)cc1 was read as KCNQ2 inh inactive.
Screening Cc1ccccc1NC(=O)C1C2/C=C\CCCCC21 (stereo unspecified) returned KCNQ2 enhance 5.4* and KCNQ2 inh inactive.
Screening CCc1nc(N2CCCCC2)c2oc3ccccc3c2n1 returned KCNQ2 inh inactive.
CCOc1ccc(C(=O)NC(C(=O)NCc2ccccc2OC)C(C)C)cc1 (stereo unspecified) was read as KCNQ2 inh inactive.
For Cc1nn(C)cc1/C=C1\SC(=S)NC1=O the results were KCNQ2 enhance 0.35 and KCNQ2 inh inactive.
For Cc1ccc(O)c(C2=NNC(c3ccc(Cl)cc3)C2)c1 (stereo unspecified) the results were KCNQ2 inh inactive.
Screening CC(C(=O)N1CCN(c2ccc(Cl)cc2)CC1)c1ncc(C(F)(F)F)cc1Cl (stereo unspecified) returned KCNQ2 inh inactive.
Screening O=C(CCC1CCCCC1)NCCN1C2=NC[C@H](Cc3ccc(O)cc3)N2C[C@H]1Cc1ccc(O)cc1 returned KCNQ2 enhance 0.57 and KCNQ2 inh inactive.
`COCCCN(C(=S)Nc1cc(Cl)cc(Cl)c1)C(C)c1ccncc1` (stereo unspecified) gave KCNQ2 enhance 0.36 and KCNQ2 inh inactive.
`COc1ccc(OC)c(C(=O)NC(CC(N)=O)c2ccc(NC(C)C)c([N+](=O)[O-])c2)c1` (stereo unspecified) gave KCNQ2 enhance -9.6 and KCNQ2 inh -9.6*.
`CCOC(=O)N1CCN(C(=O)c2cnn3c(C(F)F)cc(-c4ccc(C)cc4)nc23)CC1` gave KCNQ2 enhance 3 and KCNQ2 inh inactive.
`COc1cccc2sc3ccc(C#CC4(O)CCCCC4)cc3c(=O)c12` gave KCNQ2 enhance -6.7 and KCNQ2 inh -6.7*.
For CCCN(CC(=O)Nc1ccccc1C)C(=O)C1CCN(c2ncnc3sc(C)c(C)c23)CC1 the results were KCNQ2 enhance -6.8 and KCNQ2 inh -6.8*.
For Cc1nn(C(C)(C)C)c(OC(=O)c2ccc3c(c2)OCO3)c1Sc1ccccc1 the results were KCNQ2 inh inactive.
`CCOC(=O)c1cc2c(=O)n3ccccc3nc2n(Cc2ccco2)c1=NC(=O)c1cccnc1` gave KCNQ2 enhance -7.1 and KCNQ2 inh -7.1*.
Screening COc1cccc(NC(=O)COc2coc(CN3CCc4ccccc4C3)cc2=O)c1 returned KCNQ2 inh inactive.
For CC(C)=N/N=C1/NC(=O)C(CC(=O)Nc2cc(Cl)ccc2C)S1 (stereo unspecified) the results were KCNQ2 enhance 5.8* and KCNQ2 inh inactive.
Screening COc1ccc(CN2CCN(CCC(C)C)C(CCO)C2)cc1Cn1cncn1 (stereo unspecified) returned KCNQ2 inh inactive.
For CN1CCN(C(=O)C2=C[C@H](c3csc4ccccc34)C[C@H](OCc3ccc(CO)cc3)O2)CC1 the results were KCNQ2 inh inactive.
For COc1cc2c(cc1OC)CN(C(=O)CCNS(=O)(=O)c1ccccc1F)CC2 the results were KCNQ2 enhance 0.47 and KCNQ2 inh inactive.
